Records with an inconclusive call do not appear. The source made the active and inactive calls. Rule for the calls, unless noted: active = hit-call score of the fitted dose curve at least 0.9, where 1 is the maximum; inconclusive = response in the unintended direction; inactive = score below 0.9.

The source of these data is PubChem BioAssay (EPA / NIEHS).

Chain of Thyroid hormone receptor alpha (Rattus norvegicus) + Thyroid hormone receptor beta (Rattus norvegicus) (P63059 whole entry, looked up): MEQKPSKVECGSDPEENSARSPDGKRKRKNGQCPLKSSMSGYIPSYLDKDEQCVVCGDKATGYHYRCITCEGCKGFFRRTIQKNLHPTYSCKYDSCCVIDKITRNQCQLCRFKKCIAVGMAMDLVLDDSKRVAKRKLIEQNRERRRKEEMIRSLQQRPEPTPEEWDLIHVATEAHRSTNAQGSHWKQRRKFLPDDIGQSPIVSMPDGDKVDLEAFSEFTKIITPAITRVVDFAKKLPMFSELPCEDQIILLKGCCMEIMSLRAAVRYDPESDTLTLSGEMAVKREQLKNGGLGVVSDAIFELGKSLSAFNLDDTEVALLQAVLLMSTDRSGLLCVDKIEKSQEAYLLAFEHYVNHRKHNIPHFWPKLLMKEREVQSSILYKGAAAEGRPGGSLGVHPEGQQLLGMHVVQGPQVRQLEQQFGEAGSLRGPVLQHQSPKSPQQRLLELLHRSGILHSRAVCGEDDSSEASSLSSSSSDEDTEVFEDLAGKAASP
Chain of Thyroid hormone receptor alpha (Rattus norvegicus) + Thyroid hormone receptor beta (Rattus norvegicus) (P18113 whole entry, looked up): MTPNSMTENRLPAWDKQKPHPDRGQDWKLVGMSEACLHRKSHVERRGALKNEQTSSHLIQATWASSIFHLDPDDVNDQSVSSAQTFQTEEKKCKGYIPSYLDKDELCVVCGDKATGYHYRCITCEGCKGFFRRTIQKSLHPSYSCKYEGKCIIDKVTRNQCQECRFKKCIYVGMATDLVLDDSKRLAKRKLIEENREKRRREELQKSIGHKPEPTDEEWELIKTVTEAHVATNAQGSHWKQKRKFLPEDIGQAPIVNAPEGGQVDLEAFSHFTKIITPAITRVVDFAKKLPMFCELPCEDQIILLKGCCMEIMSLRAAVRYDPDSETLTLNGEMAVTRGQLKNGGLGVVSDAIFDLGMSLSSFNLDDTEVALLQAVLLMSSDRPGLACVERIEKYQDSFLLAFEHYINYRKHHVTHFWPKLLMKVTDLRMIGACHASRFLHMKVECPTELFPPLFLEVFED
Chain of THRA (gene 7067) (P10827 whole entry, looked up, the tested form may be a part): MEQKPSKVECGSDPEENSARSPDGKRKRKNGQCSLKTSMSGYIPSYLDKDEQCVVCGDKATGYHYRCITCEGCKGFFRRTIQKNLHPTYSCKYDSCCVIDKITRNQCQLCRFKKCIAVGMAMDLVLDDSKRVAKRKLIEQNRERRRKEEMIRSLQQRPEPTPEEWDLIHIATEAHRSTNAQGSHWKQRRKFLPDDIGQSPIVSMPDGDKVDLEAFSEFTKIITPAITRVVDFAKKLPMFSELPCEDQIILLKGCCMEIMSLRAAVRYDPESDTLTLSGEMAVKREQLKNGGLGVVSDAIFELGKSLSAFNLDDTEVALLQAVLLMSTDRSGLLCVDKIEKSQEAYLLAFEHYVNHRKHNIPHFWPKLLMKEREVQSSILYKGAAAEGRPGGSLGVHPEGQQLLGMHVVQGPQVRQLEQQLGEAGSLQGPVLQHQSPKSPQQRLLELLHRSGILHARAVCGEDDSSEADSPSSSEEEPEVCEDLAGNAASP
Chain of PGR (gene 5241) (P06401 whole entry, looked up): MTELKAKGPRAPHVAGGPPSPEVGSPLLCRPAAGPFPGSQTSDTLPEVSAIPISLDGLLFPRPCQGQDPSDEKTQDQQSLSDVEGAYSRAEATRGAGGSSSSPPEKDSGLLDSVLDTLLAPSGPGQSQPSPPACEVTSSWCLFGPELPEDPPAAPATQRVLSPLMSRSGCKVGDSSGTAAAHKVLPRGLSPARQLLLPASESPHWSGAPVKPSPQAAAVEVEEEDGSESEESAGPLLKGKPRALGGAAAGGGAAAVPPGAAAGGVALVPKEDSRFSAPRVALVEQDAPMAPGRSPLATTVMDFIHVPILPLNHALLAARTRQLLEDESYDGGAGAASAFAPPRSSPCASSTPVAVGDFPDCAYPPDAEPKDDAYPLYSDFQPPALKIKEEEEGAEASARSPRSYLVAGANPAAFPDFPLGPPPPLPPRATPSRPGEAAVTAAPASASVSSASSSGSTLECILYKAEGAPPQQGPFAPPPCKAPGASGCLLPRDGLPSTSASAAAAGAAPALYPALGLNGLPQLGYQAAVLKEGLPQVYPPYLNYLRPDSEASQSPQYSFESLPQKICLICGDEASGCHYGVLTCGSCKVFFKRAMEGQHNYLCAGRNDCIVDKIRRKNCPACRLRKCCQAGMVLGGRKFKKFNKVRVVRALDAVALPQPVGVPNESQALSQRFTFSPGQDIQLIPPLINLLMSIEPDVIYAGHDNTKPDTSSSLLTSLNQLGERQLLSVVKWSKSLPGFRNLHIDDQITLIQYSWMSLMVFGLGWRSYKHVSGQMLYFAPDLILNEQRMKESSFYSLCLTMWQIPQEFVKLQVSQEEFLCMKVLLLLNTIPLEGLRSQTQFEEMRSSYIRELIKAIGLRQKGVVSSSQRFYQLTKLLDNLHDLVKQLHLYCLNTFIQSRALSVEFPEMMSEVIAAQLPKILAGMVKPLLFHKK

The target of the first test is PGR (gene 5241) (UniProt P06401). The test can be described thus: TOX21_PR_LUC_Followup_Antagonist: Tox21 HEK293 Progesterone Receptor (PR) Antagonism Luciferase Follow-Up Assay (AID 2283938).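 Note: curve fitted upward as signal gain over DMSO baseline despite antagonist label.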 The procedure, abridged:
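HEK293-PR-A-luc cells were precultured 5 days in medium with 10% charcoal-stripped FBS, seeded 3,000/well, then exposed to compounds in DMSO for 16 h at 37C. Luciferase was read by ONE-Glo luminescence after 30 min at room temperature.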
For orientation: AC50 means the concentration giving half of the maximal activity seen. `CCOC(=O)C(C#N)=C(c1ccccc1)c1ccccc1`: the concentration at half-maximal activity (AC50) is 23 µM (active).
Consider `Clc1ccc(C(c2ccccc2Cl)C(Cl)Cl)cc1` (stereo unspecified), for which the half-maximal activity concentration (AC50) was 13.1 µM (active).
Regarding `O=C(Nc1ccc2c(c1)Cc1ccccc1-2)C(F)(F)F`, the AC50 is 62.9 µM (active).
With `C=C1CC[C@H](O)C/C1=C/C=C1\CCC[C@]2(C)[C@@H]([C@H](C)/C=C/[C@H](C)C(C)C)CC[C@@H]12`, the compound was classed as inactive.
In the case of `CCCOC(=O)c1c(Cl)c(Cl)c(Cl)c(Cl)c1C(=O)OCCC`, the AC50 is 21.2 µM (active).
For `N#Cc1ccc(CC(=O)c2cccc(C(F)(F)F)c2)cc1`, the AC50 was 32 µM (active).

The target of the next test is Thyroid hormone receptor alpha (Rattus norvegicus) + Thyroid hormone receptor beta (Rattus norvegicus) (UniProt P18113+P63059). The test can be described thus: TOX21_TR_LUC_GH3_Agonist_Followup: Tox21 GH3 Thyroid Hormone Receptor Agonism Luciferase Follow-Up Assay (AID 2283939). The procedure, abridged:
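Rat GH3 cells (1,500/well) in serum-free assay medium, treated with 15-point series, 92 uM to 5 nM final, for 24 h at 37C. Luciferase via ONE-Glo luminescence; gain of signal fitted against DMSO, T3 positive control.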
Take `O=Cc1ccccc1S(=O)(=O)O`: the outcome was inactive.
Take `C[C@H](CCC(=O)NCC(=O)O)[C@H]1CC[C@H]2[C@@H]3[C@H](O)C[C@@H]4C[C@H](O)CC[C@]4(C)[C@H]3C[C@H](O)[C@]12C`: the result was inactive.
As for `OCCCCC(O)CO` (stereo unspecified), the result was inactive.
Regarding `Cc1cc(C)nc(NS(=O)(=O)c2ccc(N)cc2)n1`, the result was inactive.

Test system in another test: not listed separately
The test can be described thus: TOX21_PR_LUC_Followup_Antagonist_viability: Viability Assessment in the Tox21 HEK293 Progesterone Receptor (PR) Antagonism Luciferase Follow-Up Assay (AID 2283940). An outline of the steps: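 Cellular ATP, measured with luciferase-coupled CellTiter-Glo, served as the viability endpoint after HEK293-PR-A-luc cells were exposed to test compounds for 16 h at 37C.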
With `CCOC(=O)C(C#N)=C(c1ccccc1)c1ccccc1`, the compound was classed as inactive.
Consider `O=c1c(O)c(-c2ccc(O)cc2)oc2cc(O)cc(O)c12`, for which the call was inactive.
Regarding `O=C(Nc1ccc2c(c1)Cc1ccccc1-2)C(F)(F)F`, the outcome was inactive.
Take `C=C1CC[C@H](O)C/C1=C/C=C1\CCC[C@]2(C)[C@@H]([C@H](C)/C=C/[C@H](C)C(C)C)CC[C@@H]12`: the compound was called inactive.
Regarding `CCCOC(=O)c1c(Cl)c(Cl)c(Cl)c(Cl)c1C(=O)OCCC`, the compound was classed as inactive.
For `N#Cc1ccc(CC(=O)c2cccc(C(F)(F)F)c2)cc1`, the result was inactive.

Test system in the next test: not listed separately
The test can be described thus: TOX21_PR_LUC_Followup_Agonist_viability: Viability Assessment in the Tox21 HEK293 Progesterone Receptor (PR) Agonism Luciferase Follow-Up Assay (AID 2283941).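 Note: loss of signal means cytotoxicity so actives lower viability.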 The procedure, abridged:
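Luminescent ATP quantitation (CellTiter-Glo) serves as the read-out; a drop flags cytotoxic compounds. Cells are HEK293-PR-A-luc grown in 10% charcoal-stripped FBS, plated 3,000/well, and exposed to compound for 16 h.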
Regarding `CCOC(=O)C(C#N)=C(c1ccccc1)c1ccccc1`, the call was inactive.
Same read-out and setting: in the case of `O=c1c(O)c(-c2ccc(O)cc2)oc2cc(O)cc(O)c12` it was “inactive”; in that of `O=C(Nc1ccc2c(c1)Cc1ccccc1-2)C(F)(F)F`, “inactive”.
Same read-out and setting: in the case of `CCCOC(=O)c1c(Cl)c(Cl)c(Cl)c(Cl)c1C(=O)OCCC` it was “inactive”.
`N#Cc1ccc(CC(=O)c2cccc(C(F)(F)F)c2)cc1`: the result was inactive.

Another test deals with THRA (gene 7067) (UniProt P10827). The test can be described thus: TOX21_TRA_COA_Agonist_Followup_ratio: Tox21 Thyroid Hormone Receptor alpha Agonism through Coactivator Recruitment Follow-Up Assay, Ratio (AID 2283948; active = hit-call score of the fitted dose curve at least 0.9, where 1 is the maximum; inactive = score below 0.9). The procedure, abridged:
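Read-out is the 520/495 nm emission ratio (ex 340 nm), scaled between DMSO-only wells as 0% and T3 wells as 100%. It reflects fluorescein-SRC-2 peptide recruitment to GST-TRα LBD detected via terbium anti-GST antibody.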
Take `O=Cc1ccccc1S(=O)(=O)O`: the result was inactive.
On to `C[C@H](CCC(=O)NCC(=O)O)[C@H]1CC[C@H]2[C@@H]3[C@H](O)C[C@@H]4C[C@H](O)CC[C@]4(C)[C@H]3C[C@H](O)[C@]12C`, for which the outcome was inactive.
As to `OCCCCC(O)CO` (stereo unspecified), the outcome was inactive.
Consider `Cc1cc(C)nc(NS(=O)(=O)c2ccc(N)cc2)n1`, for which the result was inactive.
Turning to `CC(=O)Nc1ccc(C(=O)CCl)cc1`, the result was inactive.
